The full list was thinned out, with the strongest signals kept by preference.
Key:
Test in all cases: glycan array binding signal (z-score within array); higher = stronger binding
Conditions in all cases: glycan notation: IUPAC condensed, linker removed
[1] = target: GlcNAc(a1-4)Gal(b1-4)GalNAc
Method in brief: (§1)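 Glycan array data came from 3228 arrays in the Consortium for Functional Glycomics database, and only arrays with an available protein sequence were kept. Glycan names were put into IUPAC-condensed notation, and columns mapping to the same glycan were averaged. The binding signal is a within-array Z-score, averaged across arrays of one protein sequence run at different concentrations or buffers and across linkers. A negative Z-score can be read as non-binding.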

[2] = target: GlcNAc(a1-4)Gal(b1-4)GlcNAc(b1-3)Gal(b1-4)GlcNAc(b1-3)Gal(b1-4)GlcNAc
Method in brief: as §1

[3] = target: GlcNAc(b1-2)[GlcNAc(b1-4)]Man(a1-3)[GlcNAc(b1-4)][GlcNAc(b1-2)[GlcNAc(b1-6)]Man(a1-6)]Man(b1-4)GlcNAc(b1-4)[Fuc(a1-6)]GlcNAc
Method in brief: as §1

[4] = target: GlcNAc(b1-2)[GlcNAc(b1-6)]Man(a1-6)[GlcNAc(b1-2)Man(a1-3)]Man(b1-4)GlcNAc(b1-4)[Fuc(a1-6)]GlcNAc
Method in brief: as §1

[5] = target: GlcNAc(b1-3)Gal(b1-4)GlcNAc(b1-3)Gal(b1-4)GlcNAc
Method in brief: as §1

[6] = target: GlcNAc(b1-3)Gal(b1-4)GlcNAc(b1-3)Gal(b1-4)GlcNAc(b1-2)Man(a1-3)[GlcNAc(b1-3)Gal(b1-4)GlcNAc(b1-3)Gal(b1-4)GlcNAc(b1-2)Man(a1-6)]Man(b1-4)GlcNAc(b1-4)[Fuc(a1-6)]GlcNAc
Method in brief: as §1

[7] = target: GlcNAc(b1-3)Gal(b1-4)GlcNAc(b1-3)Gal(b1-4)GlcNAc(b1-2)[GlcNAc(b1-3)Gal(b1-4)GlcNAc(b1-3)Gal(b1-4)GlcNAc(b1-6)]Man(a1-6)[GlcNAc(b1-3)Gal(b1-4)GlcNAc(b1-3)Gal(b1-4)GlcNAc(b1-2)Man(a1-3)]Man(b1-4)GlcNAc(b1-4)[Fuc(a1-6)]GlcNAc
Method in brief: as §1

[8] = target: GlcNAc(b1-4)GlcNAc(b1-4)GlcNAc(b1-4)GlcNAc(b1-4)GlcNAc
Method in brief: as §1

[9] = target: Man(a1-2)Man(a1-3)[Man(a1-2)Man(a1-6)]Man
Method in brief: as §1

[10] = target: Man(a1-2)Man(a1-3)[Man(a1-2)Man(a1-6)]Man(a1-6)[Man(a1-2)Man(a1-2)Man(a1-3)]Man
Method in brief: as §1

[11] = target: Man(a1-3)[Man(a1-6)]Man(a1-6)[Man(a1-2)Man(a1-3)]Man(b1-4)GlcNAc(b1-4)GlcNAc
Method in brief: as §1

[12] = target: Man(a1-3)[Man(a1-6)]Man(a1-6)[Man(a1-3)]Man
Method in brief: as §1

Man(a1-6)Man = target: Man(a1-6)Man
Method in brief: as §1

[13] = target: Neu5Ac(a2-3)Gal(b1-4)GlcNAc(b1-3)Gal(b1-4)GlcNAc(b1-3)Gal(b1-4)GlcNAc(b1-2)Man(a1-3)[Neu5Ac(a2-3)Gal(b1-4)GlcNAc(b1-3)Gal(b1-4)GlcNAc(b1-3)Gal(b1-4)GlcNAc(b1-2)Man(a1-6)]GalNAc
Method in brief: as §1

[14] = target: Neu5Ac(a2-3)Gal(b1-4)GlcNAc(b1-3)Gal(b1-4)GlcNAc(b1-3)[Neu5Ac(a2-3)Gal(b1-4)GlcNAc(b1-3)Gal(b1-4)GlcNAc(b1-6)]GalNAc
Method in brief: as §1

[15] = target: Neu5Ac(a2-3)Gal(b1-4)GlcNAc(b1-3)[Neu5Ac(a2-3)Gal(b1-4)GlcNAc(b1-6)]GalNAc
Method in brief: as §1

[16] = target: Neu5Ac(a2-3)Gal(b1-4)GlcNAc(b1-6)[Gal(b1-3)]GalNAc
Method in brief: as §1

[17] = target: Neu5Ac(a2-3)Gal(b1-4)[Fuc(a1-3)]GlcNAc(b1-2)Man
Method in brief: as §1

[18] = target: Neu5Ac(a2-6)Gal(b1-3)GlcNAc(b1-3)[Gal(b1-4)GlcNAc(b1-6)]Gal(b1-4)Glc
Method in brief: as §1

[19] = target: Neu5Ac(a2-6)Gal(b1-4)GlcNAc
Method in brief: as §1

[20] = target: Neu5Ac(a2-6)Gal(b1-4)GlcNAc(b1-2)Man(a1-6)Man(b1-4)GlcNAc(b1-4)GlcNAc
Method in brief: as §1

[21] = target: Neu5Ac(a2-6)Gal(b1-4)GlcNAc(b1-3)Gal(b1-4)GlcNAc(b1-3)[Neu5Ac(a2-6)Gal(b1-4)GlcNAc(b1-3)Gal(b1-4)GlcNAc(b1-6)]GalNAc
Method in brief: as §1

[22] = target: Neu5Ac(a2-6)Gal(b1-4)GlcNAc(b1-3)Gal(b1-4)GlcNAc(b1-6)[Gal(b1-3)]GalNAc
Method in brief: as §1

[23] = target: Neu5Ac(a2-6)Gal(b1-4)GlcNAc(b1-6)[Gal(b1-3)GlcNAc(b1-3)]Gal(b1-4)Glc
Method in brief: as §1

Neu5Ac(a2-6)GalNAc = target: Neu5Ac(a2-6)GalNAc
Method in brief: as §1

[24] = target: Neu5Ac(a2-6)GalNAc(b1-4)GlcNAc
Method in brief: as §1

[25] = target: Neu5Ac(a2-6)GalNAc(b1-4)GlcNAc6S
Method in brief: as §1

[26] = target: Neu5Ac(a2-6)GlcNAc(b1-4)GlcNAc
Method in brief: as §1

[27] = target: Neu5Ac(a2-8)Neu5Ac(a2-3)Gal(b1-4)Glc
Method in brief: as §1

B1: Aap brpt (Staphylococcus epidermidis) (protein)
chain: VDGDPITSTEEIPFDKKREFDPNLAPGTEKVVQKGEPGTKTITTPTTKNPLTGEKVGEGEPTEKITKQPVDEIVHYGGEEIKTGHKDEFDPNAPKGSQTTQPGKPGVKNPDTGEVVTPPVDDVTKYGPVDGDPITSTEEIPFDKKREFDPNLAPGTEKVVQKGEPGTKTITTPTTKNPLTGEKVGEGEPTEKITKQPVDEIVHYGGEEIKPGHKDEFDPNAPKGSQEDVPGKPGVKNPDTGEVVTPPVDDVTKYGPVDGDSITSTEEIPFDKKREFDPNLAPGTEKVVQKGEPGTKTITTPTTKNPLTGEKVGEGEPTEKITKQPVDEIVHYGGEQIPQGHKDEFDPNAPVDSKTEVPGKPGVKNPDTGEVVTPPVDDVTKYGPVDGDSITSTEEIPFDKKREFDPNLAPGTEKVVQKGEPGTKTITTPTTKNPLTGEKVGEGKSTEKVTKQPVDEIVEYGPTK
- glycan array binding signal (z-score) [1]: -1.15
- glycan array binding signal (z-score) [2]: 0.541
- glycan array binding signal (z-score) [3]: 0.314
- glycan array binding signal (z-score) [4]: -0.222
- glycan array binding signal (z-score) [5]: -0.363
- glycan array binding signal (z-score) [6]: 2.65
- glycan array binding signal (z-score) [7]: 3.02
- glycan array binding signal (z-score) [8]: -1.51
- glycan array binding signal (z-score) [9]: -0.923
- glycan array binding signal (z-score) [10]: 2.59
- glycan array binding signal (z-score) [11]: 2.29
- glycan array binding signal (z-score) [12]: -1
- glycan array binding signal (z-score) (Man(a1-6)Man): 1.21
- glycan array binding signal (z-score) [13]: 1.19
- glycan array binding signal (z-score) [14]: 0.565
- glycan array binding signal (z-score) [15]: 0.328
- glycan array binding signal (z-score) [16]: -0.96
- glycan array binding signal (z-score) [17]: 0.096
- glycan array binding signal (z-score) [18]: -0.86
- glycan array binding signal (z-score) [19]: -0.403
- glycan array binding signal (z-score) [20]: -0.15
- glycan array binding signal (z-score) [21]: 2.85
- glycan array binding signal (z-score) [22]: 2.73
- glycan array binding signal (z-score) [23]: 0.258
- glycan array binding signal (z-score) (Neu5Ac(a2-6)GalNAc): 1.84
- glycan array binding signal (z-score) [24]: 0.115
- glycan array binding signal (z-score) [25]: -0.313
- glycan array binding signal (z-score) [26]: 2.43
- glycan array binding signal (z-score) [27]: -0.002

From the supplement of paper PMC8728848
